BRCT inh red – disrupts BRCA1 BRCT binding to phosphoprotein, red fluorophore readout; P38398; BRCT-phosphopeptide binding, red fluorescence polarization; Potency, µM (doses to about 76.9 µM), without a hit: at the top dose activity change, negative = inhibition, actives largely listed as inhibitors; 75,000 tested, 0.03% active; AID 892; further: on the % scale 0 is the no-effect control and ±100 the full control effect
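Fluorescence polarization: 100 nM His-tagged BRCA1 BRCT with 100 nM TAMRA-labelled phospho-BACH1 decapeptide, phosphate buffer pH 7.3 with 150 mM NaCl, DTT, 0.01% Tween 20; 12 min RT. Binding inhibition seen as FP decrease.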
GBA activity – modulators of human glucocerebrosidase; 48,000 tested, 1.1% active; Potency, µM; AID 360; purified enzyme, resorufin glucoside fluorescence (screen aimed at inhibitors), 20 min; in the data active means potency below about 15 µM; inconclusive means mostly about 16 µM to 33 µM;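 further: potency means the concentration at half of the fitted maximal effect; the screen sought inhibitors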
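Normal human glucocerebrosidase (0.2 nM final) was assayed with resorufin β-D-glucopyranoside (30 uM final) in 50mM citric acid/KH2PO4, 10mM sodium taurocholate, 0.01% tween-20, pH 5.9. Compounds were titrated; fluorescence (Ex 548, Em 600) read after 20 min at RT.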
TsaE inh – displaces an ADP probe from E. coli YjeE (TsaE) | P0AF67 | purified YjeE enzyme, qHTS inhibition assay | Potency, µM | 71,000 tested, 0.05% active
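Purified YjeE (10 uM) with BODIPY Texas Red-labeled ADP probe (2 uM); compounds pin-transferred, 15 min at room temperature. Binding inhibition read as decreased fluorescence polarization; ADP titration as control.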
DNA Pol III inh – blocks replication by bacterial DNA polymerase III holoenzyme; reconstituted DNA polymerase III holoenzyme replication, biochemical; 71,000 tested, 0.25% active; Potency, µM (titrated, usually from 57.1 µM), without a hit: top-dose activity change, negative = inhibition; AID 603; further: potency means the concentration at half of the fitted maximal effect; on the % scale 0 is the no-effect control and ±100 the full control effect
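Reconstituted *E. coli* holoenzyme (0.35 nM Pol III, 1 nM beta, 154 nM SSB, 2 nM primase) was preincubated with compound for 15 min at RT. Synthesis on 1.4 nM ssM13Gori ran 35 min, then was stopped with PicoGreen/EDTA and read as dsDNA fluorescence.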
BRCT PPI green – inhibitors of human BRCA1 BRCT-phosphoprotein interaction (green fluorophore); BRCA1 BRCT-phosphopeptide binding, green fluorescence polarization; 75,000 tested, 0.05% active; P38398; Potency, µM (doses to about 76.9 µM), for inactives: at the highest dose activity change, negative = inhibition, hits mostly inhibitors; AID 875;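 further: potency means the concentration at half of the fitted maximal effect; plate controls were peptide without protein for full effect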
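Fluorescence polarization: His-tagged BRCT (~35 kDa BRCA1 C-terminus, 250 nM) bound to 100 nM fluorescein-labeled phosphorylated 10-aa BACH1 peptide, pH 7.3 phosphate buffer with DTT and Tween 20. Compounds incubated 12 min at room temperature; inhibition read as lowered polarization.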
Hsp90 Hop PPI – changes Hsp90-Hop TPR2A binding signal, up or down; AlphaScreen TPR2A-His6 binding biotin-Hsp90 C-terminal peptide; Potency, µM (highest dose often 57 µM), for the others: at the highest dose activity change, negative = inhibition; 71,000 tested, 0.44% active; AID 595; active means well fitted curve in either direction with a large enough effect; inconclusive means small, poorly fitted or top-dose-only effect, or another doubt; further: potency means the concentration at half of the fitted maximal effect; on the % scale 0 is the no-effect control and ±100 the full control effect
* hit, by the source's call; i = inactive; ? = inconclusive; / = no result shown; [ ] = remark or other dose. An excerpt weighted towards active compounds, which were near 1.2% of everything screened. Unless noted, the call rests on the fitted dose curve; in most records, active means well fitted curve in the direction sought with a large enough effect; inconclusive means small, poorly fitted or top-dose-only effect, or another doubt; inactive means no such curve, though single readings can be large; an effect the other way counts as inactive or inconclusive.

SMILES	BRCT inh red	GBA activity	TsaE inh	DNA Pol III inh	BRCT PPI green	Hsp90 Hop PPI
CS(=O)(=O)N(CC(=O)O)c1ccccc1	0%	/	/	/	-3%	/
CCCCOC(=O)c1ccc(Nc2ncnc3nc[nH]c23)cc1	-1%	/	i	-1%	-1%	-8%
O=C(COc1ccc(S(=O)(=O)NC2CCCCC2)cc1Cl)NCC1CCCO1 (stereo unspecified)	1%	14*	i	3%	2%	-4%
CC1=C(/C=C/C(C)=C/C=C/C(C)=C/C(=O)O)C(C)(C)CCC1	1%	/	/	/	0%	/
COc1ccc(-c2ccc(-c3noc(-c4ccccc4)n3)c(OC)n2)cc1	-1%	5*	i	-5%	0%	2%
CCCc1cc(COC)c(C#N)c(=O)[nH]1	-1%[15.4 µM]	/	i	1%[11.4 µM]	-1%[15.4 µM]	0%[11 µM]
C[C@H]1[C@H](C)CC[C@@]2(C(=O)O)CC[C@]3(C)C(=CC[C@@H]4[C@@]5(C)CC[C@H](O)C(C)(C)[C@@H]5CC[C@@]43C)[C@@H]12	/	/	i	-2%	/	2%
Brc1ccccc1-c1nnc(CSc2nncn2-c2ccccc2)o1	0%	>77	i	-1%	1%	0%
O=C(O)[C@H]1CCCC[C@@H]1c1c2ccc(=O)c(O)c-2oc2c(O)c(O)ccc12	-24%[15.4 µM]	/	i	0.32µM*	-10%[15.4 µM]	?
COC(=O)N1CCC[C@@]2(CCN(c3ncccn3)C2)C1	-5%	/	i	-5%	0%	2%
COc1cc2c3c(c1)/C(=C1/SC(NC(C)=O)=NC1=O)C(=O)N3C(C)(C)C=C2C	-1%	?	i	1%	-2%	25µM*
Cc1ccc2[nH]c(=O)c(C(c3nnnn3C3CCCC3)N(Cc3cccnc3)Cc3ccco3)cc2c1 (stereo unspecified)	0%	/	i	-4%	0%	-5%
O=c1c(-c2ccc(F)cc2)nc2cnc(N3CCNCC3)nc2n1-c1ccccc1	1%	/	i	-5%	0%	12%
CCCn1c(=N)n(CCOc2ccc(OC)cc2)c2ccccc21	-1%	5.9*	i	-6%	4%	-4%
O=C1c2ccc(O)c(O)c2C(=O)c2c(O)ccc(O)c21	32µM*	/	/	/	0%[3.08 µM]	/
Cc1ccc(S(=O)(=O)NCCCOC(=O)Nc2ccncc2)cc1	-2%	8.9*	i	-7%	-2%	-4%
COc1ccc(CNc2ncnc3ccc(-c4ccccc4CN(C)C)cc23)c(OC)c1	2%	/	i	-3%	1%	-10%
CCOC(=O)c1cccc(NC(=O)CSc2nnc(COc3ccccc3)n2CC)c1	-1%	>77	i	-4%	0%	?
C=CCn1c(/N=C/c2ccc(N(C)C)cc2)nc2ccccc21	0%	>77	i	-1%	5%	-8%
CCCCOC(=O)Cn1c(=N)n(CCC)c2ccccc21	-4%	11*	i	-3%	-1%	-5%
O=C(CCCn1c(=O)[nH]c2ccccc2c1=O)N1CCN(c2ccccn2)CC1	0%	/	i	-1%	-2%	-7%[2.3 µM]
COc1ncc2nc(-c3cn(C)c4ccccc34)c(=O)n(CCC#N)c2n1	-4%	/	i	-8%	-3%	-4%
COc1ccccc1NC(=O)CN1CCN(CC(=O)Nc2ccc(OCc3ccccc3)cc2)CC1	0%	10*	i	1%	1%	-2%
Nc1ncnc2nc[nH]c12.Nc1ncnc2nc[nH]c12.[Cl][Pt]([Cl])([Cl])[Cl]	/	/	i	2.5µM*	/	-5%[11 µM]

High-throughput results as filed in PubChem BioAssay.
